# From the OligoGym collection
# Target: LRRC15
# Experiment: pooled miR-30 sensor sort-seq; sequence = guide strand
# Conditions: shRNA
# Note: reference of the scale not given here.
row,Sequence,sensor-assay potency score (higher = more potent)
1,TTGAGCAGGAGCCAGTTGCGGA,-0.932
2,TCTTGCAGCAGCAACAGCCGAC,-0.387
3,TTGTTGGACAGGTAGAGTCTCT,-0.632
4,TTGGACAGGTAGAGTCTCTGGA,0.0615
5,TTGCTGAAGACATTGTCGGGTA,0.015
6,TTCTTGCAGCAGCAACAGCCGA,-1.7
7,TTGAGGTTGCTGCACTGGGAGA,-1.66
8,TTGAGTTCAGTGATGTGCGTGT,0.975
9,TAACCTAGGCTGGTTGAGCAGG,-0.94
10,TAGTCAGATCAGTGTAGTCTTC,-1.03
11,AACAGCAACGTTGACATTGATG,-1.31

# Target: LRRC19
# Experiment: as above
# Conditions: shRNA
row,Sequence,sensor-assay potency score (higher = more potent)
1,TTATGTAAGATAGTAACCTTGT,0.182
2,TAACTGTCAACTACCGAGGAGT,-0.999
3,TTCATGAATAATTTAGACCTTT,-0.134
4,TTACTGTATTTGAACCTGCTTG,-0.499
5,TATAGTAACATCTTTCTTGATA,-0.839
6,TTCTGCTTCATGCTCTTCCAGG,-0.767
7,TTTGATATTGTAGCTCTGCAGG,-1.09
8,TTGATTATGAGGACTCAGCAAA,-0.795
9,TAAACTGTAGTGATCCTGCATT,-0.636
10,TATGTCTGTAGAACTCTTGTGT,0.236
11,TATGTAACTGTCAACTACCGAG,-0.747

# Target: LRRC1
# Experiment: as above
# Conditions: shRNA
row,Sequence,sensor-assay potency score (higher = more potent)
1,TTGCCTGTGACACCTCTGCAGG,-1.09
2,TAGTTTTCCAATGCCATCCGGA,-0.337
3,TTGACAGCACGCTCGTTCCAGG,-1.01
4,TAGCTGGAAAAATTGCTCGGGC,-0.498
5,TTTCGTAATTTGACTAGCTGGA,0.0536
6,TTTTCTGTAAGAACTAACTCAG,-0.115
7,TTCTAGTCTTCGCAGCTGGGTA,-0.92
8,TTCTTCTAGTCTTCGCAGCTGG,-0.37
9,TTTTGTTTGAGTCCAGTCCTTT,-0.559
10,TTTCTGTAAGAACTAACTCAGT,-0.926
11,TCTCTTGACAAGTAGGTTCAGA,-0.443
12,TCTGTTGACAGCACGCTCGTTC,0.237

# Target: LRRC45
# Experiment: as above
# Conditions: shRNA
row,Sequence,sensor-assay potency score (higher = more potent)
1,ATGCTGGTCATCTCCTGCCTGG,-1.52
2,TTCTGCAGGAAGCTCGCCCTCT,-0.654
3,TAGACTCCCGCTCTGCAGCTTC,-0.306
4,TGACTGATCTGGTTGTTGCGGA,0.13
5,TTCAGCTCAGCTGACATGCTGG,-0.387
6,TTGGCAGCAGACAAGTCTCTGA,-0.793
